We go through 57 compounds from PubChem BioAssay AID504850 (National Center for Advancing Translational Sciences (NCATS), 2011).

In all, about 2,300 compounds went through this assay and about 1,200 (52%) were called active. Another 34% or so got no clear call; they are omitted. So high a share suggests a set chosen from earlier hits. The list shows a part of the results. A number with no mark means an inactive call. The call rests on the fitted dose curve; in most records, active means well fitted inhibition curve with a large enough effect; inconclusive means small, poorly fitted or top-dose-only effect, or effect the other way; inactive means no such curve, though single readings can be large or run the other way.
On the % scale 0 is the no-effect control and ±100 the full control effect; potency means the concentration at half of the fitted maximal effect.

A short description of this test: Confirmation screen for delayed death inhibitors of the malarial parasite plastid, 48 hour incubation. Further: nearly all actives have a fitted effect of over 65% in size. The settings on record: P. falciparum-infected erythrocytes, luciferase growth; series mostly up to 28.7 µM; activity change, negative = inhibition: at the top concentration. The procedure, abridged:
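Erythrocytes infected with luciferase-expressing P. falciparum (2% hematocrit, 0.1% parasitemia) incubated with compounds 48 hours at 37 C, 5% CO2, in RPMI/Albumax. Growth inhibition scored as reduced luminescence after detection reagent.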
Take `CCN(CC)CCC[C@H](C)Nc1ccnc2cc(Cl)ccc12`: the Potency is 0.501 µM (active). On to `CSCCn1c(C(C)(C)C)cc(C(=O)O)c1C`, for which the “activity change, negative = inhibition” value was 18.3%. In the case of `O=S(=O)(c1ccc(Cl)c(Cl)c1)c1snnc1-c1ccccc1`, the Potency was 12.6 µM (active). Still for that read-out and setting: in the case of `O=C(CNC(=O)c1cccc(F)c1)N/N=C/c1ccc([N+](=O)[O-])s1` it was 11.2 µM (active); in that of `COc1ccc(S(=O)(=O)N2CCC(C(=O)Nc3ccccc3N3CCCCC3)CC2)cc1OC`, 11.2 µM (active); in that of `Cc1c(/C=N/NC(=O)c2cccs2)c2ccccc2n1Cc1ccccc1Cl`, 4.47 µM (active). Still for that read-out and setting: the result for `O=C(/C=C/c1ccc(Cl)c(Cl)c1)NCCCn1ccnc1` reads 15.8 µM (active). With `CC(C)C[C@H](NC(=O)c1nc[nH]c1C(=O)N(C)Cc1ccccc1)C(=O)OC(C)(C)C`, the Potency is 11.2 µM (active). In the case of `COC(=O)CCC(=O)OC1(C)C(=O)C=C2C=C(C3CC3)N(CCCOC(C)C)C=C2C1=O` (configuration not stated), the Potency is 2 µM (active). Still for that read-out and setting: the result for `Fc1cccc(CNc2ncnc3ccc(-c4ccc5c(c4)OCO5)cc23)c1` reads 10 µM (active).

As for `CC(=O)NCCC(=O)Nc1cc(S(=O)(=O)N2CCOCC2)ccc1Oc1ccccc1`, the Potency was 11.2 µM (active). On the same count and under the same terms, the result for `Cc1cc(OCC(=O)N[C@@H](CSCc2ccccc2)C(=O)O)c2c(C)c(C)c(=O)oc2c1` reads 14.1 µM (active); that for `Cc1nc([N+](=O)[O-])c(Br)n1CC(=O)c1ccc(Cl)cc1`, 10 µM (active); that for `O=C(COc1cc2oc(=O)c3c(c2cc1Cl)CCC3)NCC(O)c1ccccc1` (configuration not stated), 11.2 µM (active). On the same count and under the same terms, in the case of `CN(Cc1ccccc1)C(=O)c1ccc(NC(=O)Cc2cccc(NC(=O)C3CCCN(C(=O)CCc4ccccc4)C3)c2)cc1` (configuration not stated) it was 7.08 µM (active).

Take `Fc1ccc(CSc2nncn2NCc2ccc3c(c2)OCO3)cc1`: the “activity change, negative = inhibition” value is -19.1%.

Turning to `CC(Oc1cccc(Cl)c1)C(=O)Nc1cc(S(=O)(=O)N2CCOCC2)ccc1N1CCCCC1` (configuration not stated), the Potency is 5.01 µM (active). The same measure, in the same setting: in the case of `CCOC(=O)c1c(-c2ccc(C)cc2C)csc1NC(=O)CSc1nnnn1C` it was 4.47 µM (active); in that of `CC(NC(=O)c1ccc([N+](=O)[O-])o1)C12CC3CC(CC(C3)C1)C2` (configuration not stated), 12.6 µM (active); in that of `CCOc1ccc(S(=O)(=O)N2CCCC(C(=O)NC3CC3)C2)cc1Cl` (configuration not stated), 12.6 µM (active). In the case of `COCCNC(=O)CCCCCN1C(=O)CCC1=O`, the “activity change, negative = inhibition” value is -8.65%. `CC(Oc1ccc(Br)cc1)C(=O)N1CCN(c2ccccn2)CC1` (configuration not stated): the Potency is 15.8 µM (active). Still for that read-out and setting: the result for `CCCn1c(CN2CCN(C(=O)OCC)CC2)nc2cc(NC(=O)C(C)C)ccc21` reads 11.2 µM (active); that for `O=C(NC1C=CS(=O)(=O)C1)c1sc2ccccc2c1Cl` (configuration not stated), 6.31 µM (active); that for `Cc1ccc(NC2=C/C(=N\S(=O)(=O)c3cccs3)c3ccccc3C2=O)c(C)c1`, 0.282 µM (active). Still for that read-out and setting: in the case of `COc1ccc(NC(=O)CN(c2ccc(F)cc2)S(=O)(=O)c2ccccc2)c(OC)c1` it was 15.8 µM (active); in that of `COC(=O)[C@@H]1C[C@]2(OC(=O)c3ccccc3)C=CC(=O)C[C@@H]2N1C(=O)OCc1ccccc1`, 14.1 µM (active).

Consider `COC(=O)c1ccc(CSc2ccccc2C)o1`, for which the “activity change, negative = inhibition” value was -5.45%. Regarding `O=C(CN(c1ccc2c(c1)OCCO2)S(=O)(=O)c1ccccc1)NCc1ccc(Cl)cc1`, the Potency was 7.94 µM (active).

`CC(CCc1ccccc1)NC(=O)COC(=O)c1ccc(S(C)(=O)=O)c([N+](=O)[O-])c1` (configuration not stated): the “activity change, negative = inhibition” value is -31.9%. Still for that read-out and setting: in the case of `CCn1nc(C)c(NC(=O)CC23CC4CC(CC(C4)C2)C3)c1C` it was -8.09%.

`COc1ccc(-c2nc3c(c(=O)c4ccccc4n3C)c(=O)n2Cc2ccccc2)cc1`: the Potency was 10 µM (active). On to `COCCNC(=O)c1cccc(OC2CCN(Cc3ccc(C(C)C)cc3)CC2)c1`, for which the Potency was 14.1 µM (active). As to `Cn1nnnc1Sc1ncnc2scc(-c3ccc[nH]3)c12`, the Potency was 12.6 µM (active).

Take `Cc1cccc(-c2c(NC(=O)c3ccco3)oc3ccc(Cl)cc3c2=O)c1`: the “activity change, negative = inhibition” value is -26.2%. For the compound `Cc1onc(-c2c(F)cccc2Cl)c1C(=O)N1CCCCC1`, the “activity change, negative = inhibition” value was -20.1%. Regarding `O=C(N/N=C/c1ccc([N+](=O)[O-])cc1)c1cccc(N2CCCC2=O)c1`, the Potency is 11.2 µM (active). Turning to `CSc1c(CC(=O)Nc2ccccc2)n(C)c2ccccc12`, the Potency was 8.91 µM (active). With `Cc1ccccc1OCC(=O)NCCC1=CCCCC1`, the “activity change, negative = inhibition” value is -31.7%. On to `Cc1ccc(C)c(SCc2noc(C(=O)NC(C)C)c2C(=O)O)c1`, for which the “activity change, negative = inhibition” value is -13.7%. `O=C1NC(=S)S/C1=C\C=C\c1ccc([N+](=O)[O-])o1`: the Potency is 1.78 µM (active). The same measure, in the same setting: in the case of `CCC(C)(C)NC(=O)C(c1cccc(OC)c1OC)N(CC(C)C)C(=O)CCC(=O)Nc1cc(C)on1` (configuration not stated) it was 10 µM (active); in that of `Cc1cccc(N(Cc2ccccc2)C(=O)CSC(C)C(=O)Nc2cc(C)on2)c1` (configuration not stated), 11.2 µM (active); in that of `Cc1ccc(C(=O)NC2CCCC2)cc1S(=O)(=O)N1CCCCC1`, 11.2 µM (active). Take `Cc1onc(-c2ccccc2Cl)c1C(=O)N1CCC(Cc2ccccc2)CC1`: the Potency is 15.8 µM (active). Take `Cc1nn(C)c(C)c1C(C)NC(=O)c1ccc(OC2CCN(Cc3ccccn3)CC2)cc1` (configuration not stated): the “activity change, negative = inhibition” value was -41.6%. In the case of `Cc1nn2c(Nc3ccccc3)c3c(nc2c1-c1ccccc1)CCC3`, the Potency is 15.8 µM (active). Still for that read-out and setting: the result for `Cc1cccc(N2CCN(C3=NC(=O)C(Cc4ccccc4)S3)CC2)c1` (configuration not stated) reads 1.78 µM (active); that for `CCCc1ccc(C(=O)NC(=O)c2ccccc2O)cc1`, 0.501 µM (active); that for `COc1ccc(C2CC(c3cccs3)=NN2C(=O)CSc2nnc(N)s2)cc1OC` (configuration not stated), 14.1 µM (active). With `COc1ccc(CN(C(=O)/C=C/C(=O)c2ccc(OC)cc2O)C(C(=O)NC2CCCCC2)c2ccncc2)cc1` (configuration not stated), the Potency was 7.94 µM (active).

With `CC[C@H]1OC(=O)[C@H](C)[C@@H](O[C@H]2C[C@@](C)(OC)[C@@H](O)[C@H](C)O2)[C@H](C)[C@@H](O[C@@H]2O[C@H](C)C[C@H](N(C)C)[C@H]2O)[C@](C)(O)C[C@@H](C)CN(C)[C@H](C)[C@@H](O)[C@]1(C)O`, the Potency is 14.1 µM (active). Regarding `Cc1ccc2cc3cc(C(=O)NCCCN4CCCC4=O)oc3nc2c1`, the Potency is 3.16 µM (active). The same measure, in the same setting: the result for `Cc1ccc(NC(=O)c2ccc3c(SCC(=O)O)c4c(nc3c2)CCCC4)c(Br)c1` reads 11.2 µM (active). As to `O=C(Cc1cccs1)NCCc1ccc(Cl)cc1`, the Potency was 4.47 µM (active). As to `COc1ccc(/C=N/NC(=O)c2cc(-c3ccccc3OC(C)C)nc3ccccc23)cc1CN1CCOCC1`, the “activity change, negative = inhibition” value is -26.3%. Consider `CC1=CC(=O)O[C@@H]1[C@@]1(C)C[C@H]2OC(=O)C[C@H]3[C@@H](C)C(=O)C(O)=C1[C@@]23CO`, for which the “activity change, negative = inhibition” value is -14.3%.
